Source: PubChem BioAssay (Tox21)
Records with an inconclusive call do not appear. The source made the active and inactive calls. Unless noted, the call rests on the fitted dose curve; in most records, active means well fitted curve in the direction sought with a large enough effect in the repeat runs; inconclusive means weak or mixed curves; inactive means no such curve, though single readings can be large; an effect the other way counts as inactive or inconclusive.

Legend:
[1] = qHTS assay to identify small molecule antagonists of the estrogen related receptor (ERR) signaling pathway from Tox21 library - cell viability counter screen (AID 1224834); further: nearly all actives have a fitted effect of over 30% in size
Outline: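 ERR reporter cells were plated 6 h before compound addition, then exposed to test compounds in DMSO for 17.5 h at 37 C. Viability was read as CellTiter-Fluor fluorescence after a 30-minute incubation at 37 C.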

[2] = target: Luciferin 4-monooxygenase (Photinus pyralis) (UniProt P08659); test: qHTS assay to identify small molecule inhibitors of firefly luciferase (AID 1224835); further: series mostly up to about 120 µM; nearly all actives have a fitted effect of over 25% in size
Outline: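 Quantitative HTS format; KM concentrations of both substrates. Purified P. pyralis FLuc activity quantified from luminescence images.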

[3] = qHTS assay to identify small molecule agonists of the constitutive androstane receptor (CAR) signaling pathway - cell viability counter screen (AID 1224836); further: series mostly up to about 92 µM; nearly all actives have a fitted effect of over 45% in size
Outline: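 Cells were seeded and incubated 4 hrs. Compounds were added across 15 concentrations together with PK11195 at 0.75 uM final. Plates were incubated 23 hrs at 37 C. CellTiter-Fluor was added and fluorescence measured.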

[4] = qHTS assay to identify small molecule antagonists of the constitutive androstane receptor (CAR) signaling pathway - cell viability counter screen (AID 1224837); further: series mostly up to about 92 µM; nearly all actives have a fitted effect of over 45% in size
Outline: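 HepG2 cells stably expressing hCAR and a CYP2B6-2.2kb reporter were plated and pre-incubated 4 hr at 37 C/5% CO2, then given compounds at 15 concentrations plus 50 nM CITCO (final). After 23 hr, viability was read by CellTiter-Fluor fluorescence.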

[5] = target: Nuclear receptor subfamily 1 group I member 3 (Homo sapiens) (UniProt Q14994); test: qHTS assay to identify small molecule antagonists of the constitutive androstane receptor (CAR) signaling pathway (AID 1224838); further: nearly all actives have a fitted effect of over 40% in size
Outline: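 HepG2 cells stably co-transfected with hCAR and a CYP2B6-2.2kb luciferase reporter were seeded 4 h before compound addition at 15 concentrations. Cells were stimulated with 50 nM CITCO (final) for 24 h at 37 C; luciferase luminescence was then read.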

[6] = target: Nuclear receptor subfamily 1 group I member 3 (Homo sapiens) (UniProt Q14994); test: qHTS assay to identify small molecule agonists of the constitutive androstane receptor (CAR) signaling pathway (AID 1224839); further: nearly all actives have a fitted effect of over 15% in size; further: potency means the concentration at half of the fitted maximal effect;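 on activation: HepG2 cells stably carrying human CAR and a CYP2B6 luciferase reporter; series mostly up to about 92 µM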
Outline: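 Cells were plated and incubated 4 hrs, then dosed with compounds at 15 concentrations. PK11195 was added to 0.75 uM final. After 24 hrs at 37 C, luciferase luminescence was measured.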

[7] = qHTS assay to identify small molecule antagonists of the estrogen related receptor signaling pathway with the pleiotropic PPARgamma coactivator (PGC) from Tox21 10K library - cell viability counter screen (AID 1224840; active means well fitted cell-killing curve with a large enough effect in the repeat runs, not every such curve was filed as active; further: nearly all actives have a fitted effect of over 40% in size)
Outline: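 PGC/ERR cells were seeded at 2,000 cells/well and left 6 hours at 37 C/5% CO2 before pin-tool addition of compounds in DMSO. After 17.5 hours at 37 C, CellTiter-Fluor was added and fluorescence read 30 minutes later.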

[8] = target: Thyrotropin receptor (Homo sapiens) (UniProt P16473); test: qHTS assay to identify small molecule agonists of the thyroid stimulating hormone receptor (TSHR) signaling pathway (AID 1224843; calls by dose curve; further: nearly all actives have a fitted effect of over 45% in size; further: potency means the concentration at half of the fitted maximal effect)
Outline: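 Cell line HEK293 with TSHR; density 800/well. Exposure 30 min RT. Readout HTRF cAMP (cAMP-d2/anti-cAMP-cryptate), 1 h RT before reading.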

[9] = qHTS assay to identify small molecule agonists of the hypoxia (HIF-1) signaling pathway - cell viability counter screen (AID 1224844; calls by dose curve; further: nearly all actives have a fitted effect of over 50% in size)
Outline: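 HRE-bla ME-180 cells in medium with 0.5% dialyzed FBS were preincubated 5 hrs at 37C, exposed to compounds for 17 hrs, then viability was read as CellTiter-Glo luminescence after 30 min at room temperature, in the reporter wells.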

[10] = qHTS assay to identify small molecule agonists of H2AX (AID 1224845; active means well fitted activation curve with a large enough effect in the signal ratio in the repeat runs, not every such curve was filed as active; the % refers to the signal ratio)
Outline: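 Wild-type CHO-K1 cells plated overnight, then exposed 3 hr at 37C to compounds at 15 concentrations (0.76% DMSO). Lysed, then HTRF anti-pH2AX(S139)-cryptate/anti-H2AX-d2 detection after 24 hr at room temperature; emissions 665 and 620 nm.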

[11] = qHTS assay to identify small molecule agonists of the hypoxia (HIF-1) signaling pathway (AID 1224846; active means well fitted activation curve with a large enough effect in the signal ratio in the repeat runs, not every such curve was filed as active; the % refers to the signal ratio)
Outline: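 HRE-bla ME-180 cells (beta-lactamase reporter under hypoxia response element) were plated at 2,000 cells/well in medium with 0.5% dialyzed FBS, rested 5 hrs, then given compounds in DMSO for 17 hrs at 37C, 5% CO2. Reporter induction was read with CCF4-AM FRET substrate.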

[12] = qHTS assay to identify small molecule agonists of H2AX - cell viability counter screen (AID 1224847; calls by dose curve; further: top concentration of the series differs between compounds; nearly all actives have a fitted effect of over 30% in size)
Outline: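 Cytotoxicity counter screen in wild-type CHO-K1 cells: a 3 hr compound treatment at 37C across 15 concentrations, followed by CellTiter-Glo luminescence to gauge viable cells.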

[13] = qHTS RealTime-Glo MT Cell Viability Assay in HEK293 cells - 32 hour (AID 1224868); further: top concentration of the series differs between compounds; nearly all actives have a fitted effect of over 50% in size
Outline: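 Luminescence generated by NanoLuc from substrate produced by living HEK293 cells served as the viability signal. Each value reflects the reading at its stated time point during continuous 40 h compound exposure at 37 C.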

[14] = A CellTox Green Cytotoxicity Assay to monitor cytotoxicity in HEK293 cells - 0 hour (AID 1224869); further: nearly all actives have a fitted effect of over 50% in size
Outline: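 HEK293 cells premixed with CellTox Green dye were seeded at 600 cells/well and left 5 h at 37 C/5% CO2 before pin transfer of 23 nL compound in DMSO. Fluorescence from dye bound to dead-cell DNA was read during 40 h treatment.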

[15] = qHTS RealTime-Glo MT Cell Viability Assay in HepG2 cells - 40 hour (AID 1224870); further: nearly all actives have a fitted effect of over 50% in size
Outline: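 HepG2 cells mixed with RealTime-Glo MT reagents (NanoLuc plus cell-permeant prosubstrate) were seeded at 600 cells/well, incubated 5 h at 37 C/5% CO2, then pinned with compounds in DMSO; nonlytic luminescence tracked viability during 40 h treatment.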

[16] = qHTS RealTime-Glo MT Cell Viability Assay in HepG2 cells - 24 hour (AID 1224867); further: nearly all actives have a fitted effect of over 50% in size
Outline: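 Tox21 10K library screened in qHTS format on HepG2 cells carrying RealTime-Glo reagents. Compounds were added after a 5 h preincubation, and the luminescent signal from continuous culture was measured repeatedly during 40 h treatment.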
On the % scale 0 is the no-effect control and ±100 the full control effect.

Chain of Nuclear receptor subfamily 1 group I member 3 (Homo sapiens) (Q14994 whole entry, looked up): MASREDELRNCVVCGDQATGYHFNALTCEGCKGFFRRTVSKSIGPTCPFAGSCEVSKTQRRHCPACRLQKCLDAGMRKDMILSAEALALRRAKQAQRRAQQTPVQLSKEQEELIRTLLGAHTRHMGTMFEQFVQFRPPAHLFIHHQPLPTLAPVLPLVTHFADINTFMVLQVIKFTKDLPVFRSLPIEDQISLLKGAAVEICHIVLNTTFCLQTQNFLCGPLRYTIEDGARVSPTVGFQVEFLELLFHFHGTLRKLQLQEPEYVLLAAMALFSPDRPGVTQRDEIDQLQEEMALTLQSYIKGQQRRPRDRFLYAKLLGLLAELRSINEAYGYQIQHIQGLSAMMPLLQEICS
Chain of Thyrotropin receptor (Homo sapiens) (P16473 whole entry, looked up): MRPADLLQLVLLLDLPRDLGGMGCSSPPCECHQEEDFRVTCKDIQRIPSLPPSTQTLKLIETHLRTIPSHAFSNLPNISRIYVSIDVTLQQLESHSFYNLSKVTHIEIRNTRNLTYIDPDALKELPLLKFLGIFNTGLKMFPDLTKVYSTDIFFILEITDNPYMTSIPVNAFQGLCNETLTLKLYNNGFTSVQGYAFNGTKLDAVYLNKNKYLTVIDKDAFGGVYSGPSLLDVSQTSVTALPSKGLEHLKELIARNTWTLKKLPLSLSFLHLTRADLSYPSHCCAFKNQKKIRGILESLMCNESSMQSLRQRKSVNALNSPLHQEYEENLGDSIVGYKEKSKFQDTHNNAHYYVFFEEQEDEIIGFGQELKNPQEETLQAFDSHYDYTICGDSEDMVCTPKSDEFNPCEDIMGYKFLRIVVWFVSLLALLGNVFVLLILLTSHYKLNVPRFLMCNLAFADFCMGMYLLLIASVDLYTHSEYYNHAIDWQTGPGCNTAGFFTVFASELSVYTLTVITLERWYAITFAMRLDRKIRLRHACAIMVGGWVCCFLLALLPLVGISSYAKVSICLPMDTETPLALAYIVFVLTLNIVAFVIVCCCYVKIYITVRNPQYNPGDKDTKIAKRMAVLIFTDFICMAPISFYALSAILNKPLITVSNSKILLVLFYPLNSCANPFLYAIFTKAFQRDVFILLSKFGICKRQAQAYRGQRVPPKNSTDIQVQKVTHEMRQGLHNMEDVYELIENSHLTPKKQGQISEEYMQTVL
Chain of Luciferin 4-monooxygenase (Photinus pyralis) (P08659 whole entry, looked up): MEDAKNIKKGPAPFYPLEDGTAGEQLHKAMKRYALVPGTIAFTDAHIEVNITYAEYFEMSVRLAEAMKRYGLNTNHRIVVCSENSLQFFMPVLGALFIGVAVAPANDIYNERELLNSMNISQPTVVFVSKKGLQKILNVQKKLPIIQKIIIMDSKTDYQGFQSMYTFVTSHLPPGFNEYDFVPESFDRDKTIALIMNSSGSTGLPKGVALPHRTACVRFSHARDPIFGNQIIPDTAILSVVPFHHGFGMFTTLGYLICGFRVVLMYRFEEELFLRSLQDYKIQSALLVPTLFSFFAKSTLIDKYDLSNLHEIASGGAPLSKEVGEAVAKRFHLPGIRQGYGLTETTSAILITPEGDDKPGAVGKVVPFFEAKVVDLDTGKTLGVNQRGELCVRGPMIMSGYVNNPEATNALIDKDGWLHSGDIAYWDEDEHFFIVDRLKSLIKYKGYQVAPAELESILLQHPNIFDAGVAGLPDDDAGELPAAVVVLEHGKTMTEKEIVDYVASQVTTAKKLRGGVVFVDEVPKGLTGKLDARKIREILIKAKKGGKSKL

CCCCCCC(CO)CCCC (stereo not given)
inactive: Potency [1] | Potency [2] | Potency [3] | Potency [4] | Potency [5] | Potency [6] | Potency [7] | Potency [8] | Potency [9] | Potency [10] | outcome [11] | Potency [12] | Potency [13] | Potency [14] | Potency [15]

Cc1cc(CCCOc2c(C)cc(-c3noc(C(F)(F)F)n3)cc2C)on1
active: Potency [6] 23.7 µM
inactive: Potency [1] | Potency [2] | Potency [3] | Potency [4] | Potency [5] | Potency [7] | Potency [9] | Potency [10] | outcome [11] | Potency [16] | Potency [15]

COC(=O)CC(C(C)=O)C(=O)OC (stereo not given)
inactive: Potency [1] | Potency [2] | Potency [3] | Potency [4] | Potency [5] | Potency [6] | Potency [7] | Potency [9] | Potency [10] | outcome [11] | Potency [12] | Potency [16] | Potency [13] | Potency [14] | Potency [15]

CCC(Cl)CC(Cl)C(Cl)C(Cl)C(Cl)C(C)Cl (stereo not given)
inactive: viability change, negative = cytotoxic [1] -2.15% [at 19 µM] | activity change, negative = inhibition [2] -6.92% [at 23.6 µM] | viability change, negative = cytotoxic [3] -5.9% [at 19 µM] | activity change, negative = cytotoxicity [4] -3.5% [at 19 µM] | activity, negative = inhibition [5] 94.1% [at 19 µM] | viability change, negative = cytotoxic [7] -3.01% [at 19 µM] | activation [8] 15.8% [at 19 µM] | activity change, negative = cytotoxicity [9] -3.49% [at 15.8 µM] | activation (H2AX phosphorylation) [10] -1.57% [at 31.6 µM] | activation [11] 0.0674% [at 15.8 µM] | activity change, negative = cytotoxicity [12] -5.22% [at 31.6 µM] | activity change, negative = cytotoxicity [16] -1.2% [at 15.8 µM] | cytotoxicity [14] 15.1% [at 15.8 µM]
active: Potency [6] 2.65 µM

Nc1ccc(S(=O)(=O)NCc2ccccc2)cc1
inactive: Potency [1] | Potency [2] | Potency [3] | Potency [4] | Potency [5] | Potency [6] | Potency [7] | Potency [8] | Potency [9] | Potency [10] | outcome [11] | Potency [16] | Potency [13] | Potency [14] | Potency [15]

O=C1OC(=O)c2c(Br)c(Br)c(Br)c(Br)c21
inactive: Potency [1] | Potency [2] | Potency [3] | Potency [4] | Potency [5] | Potency [6] | Potency [7] | Potency [8] | Potency [9] | outcome [11] | Potency [12] | Potency [16] | Potency [13] | Potency [14] | Potency [15]

CCN(CC)CCNC(=O)c1cc(Cl)c(N)cc1OC
inactive: Potency [1] | Potency [2] | Potency [3] | Potency [4] | Potency [5] | Potency [6] | Potency [7] | Potency [8] | Potency [9] | Potency [10] | Potency [12] | Potency [13] | Potency [14] | Potency [15]

O=c1[nH]c2cc(C(F)(F)F)c(N3CCOCC3)cc2n(CP(=O)(O)O)c1=O
inactive: Potency [1] | Potency [2] | Potency [3] | Potency [4] | Potency [5] | Potency [6] | Potency [7] | Potency [9] | Potency [10] | outcome [11] | Potency [12] | Potency [16] | Potency [13] | Potency [14]

O=C(O)/C=C/c1ccc(O)c(O)c1
inactive: Potency [1] | Potency [2] | Potency [3] | Potency [4] | Potency [5] | Potency [6] | Potency [7] | Potency [8] | Potency [12] | Potency [16] | Potency [13] | Potency [14]

CC1=C2[C@@H]([C@H](C)CC[C@H]2/C=C(\C)C(=O)O)[C@H](O)C1
inactive: Potency [1] | Potency [2] | Potency [3] | Potency [4] | Potency [5] | Potency [6] | Potency [7] | Potency [9] | Potency [10] | outcome [11] | Potency [12] | Potency [13] | Potency [15]

C=C(C)C(=O)OCCC(F)(F)C(F)(F)C(F)(F)C(F)(F)C(F)(F)C(F)(F)F
inactive: Potency [1] | Potency [2] | Potency [3] | Potency [4] | Potency [5] | Potency [6] | Potency [7] | Potency [9] | Potency [10] | outcome [11] | Potency [12] | Potency [16] | Potency [13] | Potency [14] | Potency [15]

CCOC(=O)C(C)O (stereo not given)
inactive: Potency [1] | Potency [2] | Potency [3] | Potency [4] | Potency [5] | Potency [6] | Potency [7] | Potency [9] | Potency [10] | outcome [11] | Potency [12] | Potency [16] | Potency [13] | Potency [14] | Potency [15]

C/C(C=O)=C\c1ccccc1
inactive: Potency [1] | Potency [2] | Potency [3] | Potency [4] | Potency [5] | Potency [6] | Potency [7] | Potency [8] | Potency [10] | outcome [11] | Potency [12] | Potency [16] | Potency [13] | Potency [15]

O=C(CCS)OCC(COC(=O)CCS)(COC(=O)CCS)COC(=O)CCS
inactive: Potency [1] | Potency [2] | Potency [3] | Potency [4] | Potency [5] | Potency [6] | Potency [7] | Potency [8] | Potency [10] | Potency [16] | Potency [15]

O=S(=O)(Cl)c1c(Cl)cccc1Cl
inactive: Potency [1] | Potency [2] | Potency [3] | Potency [4] | Potency [5] | Potency [6] | Potency [7] | Potency [8] | Potency [10] | outcome [11] | Potency [12] | Potency [13] | Potency [15]

CCCCC[C@H](O)/C=C/[C@H]1[C@H](O)CC(=O)[C@@H]1C/C=C\CCCC(=O)O
active: Potency [8] 26.6 nM
inactive: Potency [1] | Potency [2] | Potency [3] | Potency [4] | Potency [5] | Potency [6] | Potency [7] | Potency [10] | outcome [11] | Potency [12] | Potency [16] | Potency [14] | Potency [15]

NC(=O)CCCCC(N)=O
inactive: Potency [1] | Potency [2] | Potency [3] | Potency [4] | Potency [5] | Potency [6] | Potency [7] | Potency [8] | Potency [9] | Potency [10] | outcome [11] | Potency [12] | Potency [16] | Potency [13] | Potency [15]

CC(C)N(C)C
inactive: Potency [1] | Potency [2] | Potency [3] | Potency [4] | Potency [5] | Potency [6] | Potency [7] | Potency [8] | Potency [9] | Potency [10] | outcome [11] | Potency [12] | Potency [13] | Potency [14] | Potency [15]

CCN(CC)CC(=O)Nc1c(C)cccc1C(=O)OC
active: Potency [6] 23.7 µM
inactive: Potency [1] | Potency [2] | Potency [3] | Potency [4] | Potency [5] | Potency [7] | Potency [8] | Potency [10] | outcome [11] | Potency [16] | Potency [13] | Potency [14] | Potency [15]
